Screening data as filed in PubChem.
PINK1 modulator – modulators of PINK1 expression | PINK1 immunofluorescence, high-content cytometry, 24 h | Potency, µM (titrated, usually from 76.6 µM), without a hit: at the top dose activation (PINK1 increase), actives largely listed as activators | 410,000 compounds, 0.2% hits; active = well fitted activation curve with a large enough effect; inconclusive = small, poorly fitted or top-dose-only effect; cell line not stated here; also: potency is read from the fitted curve at half-maximal effect; % of control where 0% means no effect; nearly all actives have a fitted effect of over 65% in size
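Cells are seeded, rested 12 hours, then given compound at five concentrations or DMSO for 24 hours. After fixation, blocking and antibody staining, PINK1 amount and mitochondrial localization are scored; CCCP serves as control.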
pAkt inh – inhibitors of Akt phosphorylation | 360,000 compounds, 0.32% hits | Neuro2A IGF-stimulated pAkt S473 HTRF, 20 min; hits give low values | AID 651550 | activity change, % for hits at 50 µM; in the data active = activity change below about -80%; inconclusive = mostly about -51% to -80%; also: % is scaled to controls: 0 for no effect and ±100 for the full control effect
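Single-point screen (50 µM final compound) in Neuro2A cells stimulated 20 min with 6 nM IGF at 37 deg C. After lysis, Ser473-phosphorylated Akt read by HTRF (ex 330 nm, em 615/665 nm) as the 665/615 ratio.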
TCR activator – T cell receptor activation; primary human leukocytes, anti-CD3, IL-2 HTRF, 48 h; Potency, µM (series often up to 9.22 µM), inactives show top-dose activation of IL-2 secretion, actives largely listed as activators; 330,000 tested, under 10 active; AID 504894; also: % of control where 0% means no effect
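IL-2 produced over 48 hr by a-CD3 bead-stimulated primary human leukocytes exposed to compounds was detected with a homogeneous time-resolved FRET immunoassay, 665nm acceptor signal after 320nm excitation.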
BRCA1 expr act – increases BRCA1 expression | MCF7-BRCA1-FFLuc reporter, luminescence, 48 h; response scale: scaled: vehicle 0%, 10 µM genistein 100% | Potency, µM (titrated, usually from 46.1 µM), for the others: at the top dose activation, most hits filed as activators | AID 624202 | 380,000 compounds, 1.1% hits; also: potency is read from the fitted curve at half-maximal effect; nearly all actives have a fitted effect of over 80% in size
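Activators of BRCA1 expression were detected as increased firefly luciferase luminescence in engineered MCF7 cells after 48 h compound incubation. Signals were scaled to genistein 10 microM as full activation.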
An asterisk follows results filed as active; i = inactive; ? = inconclusive; / = not tested or not shown; [ ] = dose if it differs, or a comment. Shown are actives, neighbours in structure and some others; about 1.5% of the full set was active somewhere. Unless noted, calls follow the shape of the dose curve; as a rule, active = well fitted curve in the direction sought with a large enough effect; inconclusive = small, poorly fitted or top-dose-only effect, or another doubt; inactive = no such curve, though single readings can be large; an effect the other way counts as inactive or inconclusive.

SMILES	PINK1 modulator	pAkt inh	TCR activator	BRCA1 expr act
O=C(COC(=O)c1cc2ccccc2oc1=O)Nc1ccc(F)cc1F	-0.3%	i	-5.8%	10µM*
Oc1ccc(/C=N/NC(=S)N/N=C/c2ccc(O)cc2)cc1	1.6%	i	0.3%	8.91µM*
CC(/C=N/NC(=O)Cc1cccn1C)=C\c1ccccc1	-1.9%	i	1.9%[46.1 µM]	11.2µM*
CO[C@H]1[C@H](NC(=O)c2ccsc2)c2ccccc2C12CCN(Cc1cnn(C)c1C)CC2	-0.6%	/	/	/
CC(=C/c1ccccc1)/C=C1/SC(N2CCOCC2)=NC1=O	2.8%	i	4.1%	11.2µM*
Cc1c(C(=O)N(C)C2CCOC2)sc2ncnc(NCC3(c4ccccc4)CCOCC3)c12 (centres undefined)	0.5%	/	/	/
CCOC(=O)c1ccc(NC(=O)c2c(NCc3ccc(OC)c(OC)c3OC)sc3c2CCC(C)C3)cc1 (centres undefined)	1.8%	/	/	/
CC(=O)NC(Cc1ccc(Cl)cc1)C(=O)NCC(N)C(=O)c1ccccc1 (centres undefined)	0.6%	/	/	-60.7%
COCc1ccc(CN2Cc3ccccc3OC(c3ccccc3OC)C2)o1 (centres undefined)	-0.6%	/	/	/
COc1c(OC(C)=O)ccc(/C=C/c2ccc3cccc(OC)c3n2)c1[N+](=O)[O-]	1.7%	i	-0.3%[46.1 µM]	15.8%
Cc1onc(-c2ccccc2)c1C(=O)Nc1cccc2nsnc12	11.3%	-119.8%*	0.5%	1.4%
Cc1ccc(NC(=O)c2ccoc2C)cc1C	0.6%	i	-3.3%[46.1 µM]	6.31µM*
Cn1ccnc1SCC(=O)Nc1ccc(Oc2ccccc2)cc1	3.3%	i	2.5%	10µM*
Cn1cccc1C(=O)C(=O)Nc1ccc(Cl)cc1	3.5%	i	-4.3%	4.47µM*
CCc1cc2c(=O)n(CC(C)C)cnc2s1	0.7%	i	-0.8%[46.1 µM]	11.2µM*
COc1cccc2cc(-c3cn4ccc(C)cc4n3)c(=O)oc12	4.8%[38.3 µM]	i	0.6%	7.08µM*
CN(C)c1ccc(/C=C2\C=Cc3ccccc32)c(Cl)c1	15.1%	/	/	?
CC(C)(CNC(=O)c1cnn(-c2nccc(-c3ccccc3F)n2)c1C1CC1)N1CCOCC1	0.3%	/	/	/
Cc1cc(C(=O)COC(=O)c2ccccc2O)c(C)n1Cc1cccs1	1.8%[38.3 µM]	i	-5.0%	-92.4%
CC(C)(C)OC(=O)N/N=C\C=C\c1ccc2c(c1)OCO2	5.7%	i	-5.2%	7.94µM*
O=C(O)c1ccc(CSc2nc3ccccc3c(=O)n2-c2ccccc2)cc1	-0.4%	i	-7.6%	0.0%
O=c1[nH]c(=O)n(Cc2ccccc2)c2nc(-c3ccco3)cc(C(F)(F)F)c12	14.2%	-109.9%*	-0.7%	-42.8%
O=C(/C=C\c1ccco1)c1ccc(NC(=O)c2ccco2)cc1	-1.5%	i	4.1%	1.78µM*
O=c1c(Cl)c(Cl)cnn1-c1ccccc1	-1.2%	i	9.3%[46.1 µM]	-90.3%
COc1cc2ncnc(N3CCN(C(=O)Nc4ccc(Oc5ccccc5)cc4)CC3)c2cc1OC	1.8%	/	/	-13.7%
SMILES	PINK1 modulator	pAkt inh	TCR activator	BRCA1 expr act
O=S(=O)(/C=C/c1ccccc1)N1CCC(n2c(C3CCCO3)nc3cccnc32)CC1 (centres undefined)	0.5%	/	/	/
O=C(N/N=C/c1c[nH]c2ccccc12)c1cccs1	2.8%	i	7.3%	32.2%
COc1cc(CNCc2cc3cc(C)ccc3nc2-c2ccc(F)cc2)cc(OC)c1OC	1.6%	/	/	/
Cc1ccc(NC(=O)C(=S)NCc2ccco2)cc1	6.8%	i	-1.5%	7.08µM*
COc1ccc(OCc2cc(C(=O)N3CCSCC3)no2)c(Cl)c1	3.0%	i	0.8%	11.2µM*
Cc1ccc(CNc2nc(CN3CCCCC3c3cccnc3)nc3ccccc23)o1 (centres undefined)	0.4%	/	/	/
COC(=O)c1ccc(COc2ccc(/C=N/N3CCN(C)CC3)cc2)cc1	-1.3%	i	-4.1%	?
Cc1nc2ccc(S(=O)(=O)NCC(=O)N3CCc4ccccc4C3)cc2s1	-2.4%	i	-1.0%	-26.0%
Cc1ccsc1/C=N/n1cnc2sc(C)c(C)c2c1=O	14.2%	i	-2.4%	11.2µM*
CCCCCn1cnc2sc(CC)cc2c1=O	4.5%	i	-1.4%[46.1 µM]	?
O=C(O)c1ccccc1Nc1ccc([N+](=O)[O-])cc1	-0.4%	i	-1.2%[46.1 µM]	12.6µM*
Cc1cccc(CNc2ncnc3ccc(-c4ccc5c(c4)OCCO5)cc23)c1	22.4µM*	/	-2.0%	-21.2%
O=C1c2ccccc2NC(c2ccc(Br)o2)N1O (centres undefined)	1.6%	/	-3.6%	11.2µM*
O=C(O)c1ccc(Cn2nnc3sc4c(c3c2=O)CCCC4)cc1	0.3%	i	3.3%	7.94µM*
O=C(CSc1nc2ccccc2c(=O)n1Cc1ccco1)NCc1ccccc1	21.4%[38.3 µM]	i	4.8%	-1.0%
N#C/C(=C/c1ccc(N2CCCCC2)o1)c1cccc(F)c1	7.08µM*	i	1.0%	-47.5%
O=C(OCc1ccccc1)c1ccc2c(c1)-c1ccccc1C2=O	-0.1%	i	-0.3%	8.91µM*
Cc1c(C(=O)N2CCCC2)oc2ccc(Br)cc12	2.6%	i	-0.3%	6.31µM*
C[C@@H]1CN(Cc2ccc3c(c2)CN(C(=O)c2ccc(Oc4ccccc4)o2)CCO3)C[C@H](C)O1	2.1%	/	/	/
COc1ccc(NC2=NCCC(=O)N2Cc2cccs2)cc1	0.4%	-111.3%*	1.3%	5.2%
CCC1CN(CC(=O)NC(C)CO)Cc2cc(OC)ccc2O1 (centres undefined)	-1.1%	/	/	/
COC(=O)c1cc(CNC(=O)c2ccc3ncccc3c2)cc(NC(=O)c2ccccc2Cl)c1	0.4%	/	/	/
Cn1cc(-c2nc3ccccc3[nH]2)c2ccccc21	1.8%	i	-4.1%	11.2µM*
CCOc1ccccc1C(=O)Nc1cccc(-c2nc3ccccc3s2)c1	2.1%	/	/	-17.6%
CN(C)/C=C/C(=O)c1ccc(-c2ccc(Cl)cc2Cl)o1	-0.1%	i	-48.0%	11.2µM*
SMILES	PINK1 modulator	pAkt inh	TCR activator	BRCA1 expr act
CC/C(=N\n1nnnc1Nc1ccccc1)c1ccccc1	-2.2%	-113.2%*	1.5%[46.1 µM]	0.2%
COC(=O)C1CCCCN1Cc1ccc2c(c1)CN(C1CCSCC1)CCO2 (centres undefined)	0.7%	/	/	/
CN(C)c1ncc2nc(-c3cccs3)c(=O)n(C3CC3)c2n1	0.0%	/	/	/
CSc1ccccc1OCc1cc(C(=O)N2CCSCC2)no1	0.5%	i	-1.6%	4.47µM*
Cc1nnc(NC(=O)C2c3ccccc3Oc3ccccc32)s1	-1.1%	i	4.4%[46.1 µM]	-16.7%
COc1ccc(CNS(=O)(=O)c2ccc(N3CCCCS3(=O)=O)cc2)cc1	0.8%	/	/	/
N#C/C(=N/Nc1ccc([N+](=O)[O-])cc1)C(=N)N1CCCCC1	2.7%	i	8.2%	?
Cc1ccc(-n2c(SCC(=O)Nc3cc(C)on3)nc3ccccc3c2=O)cc1	21.8%[38.3 µM]	-84.9%*	-6.6%	-2.0%
CCCNC(=O)c1cc(-c2ccc(Br)cc2)on1	5.0%	i	3.3%	1.78µM*
O=C(Nc1cccc(O)c1)c1cc(-c2cccs2)on1	1.6%	i	-3.6%	43.1%
